Inconclusive results are not listed. Values without a mark were called inactive. Activity calls are given as the source filed them. Calls follow the shape of the dose curve; as a rule, active = well fitted cell-killing curve with a large enough effect; inconclusive = small, poorly fitted or top-dose-only effect, or effect the other way; inactive = no such curve, though single readings can be large or run the other way. *1 amine or outer side, *2 acyl side, *3 side chain or, on linkers, in order; H or OH if unused. Where a SMILES comes first, the peptide text is derived from it. Bridges are numbered along the chain shown (N, C = ends). Roman numbers before positions name the chains, in order. [ ]: non-standard residue; d: D form. Actinocin(9to1) = Cc1c2oc3c(C)ccc(C(=O)[*:1])c3nc-2c(C(=O)[*:2])c(N)c1=O; NMeV = CN[C@H](C(=O)O)C(C)C; Sar = CNCC(=O)O
Tested on: Jar
Experiment: Confirmatory qHTS for gynecologic anti-cancer compounds from libraries of approved drugs and bioactive compounds; also: nearly all actives have a fitted effect of over 55% in size
Details: gynecologic cancer cell panel viability, ATPlite luminescence, 48 h; series mostly up to 57.6 µM
Outline: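 Cells (1,000/well) plated 16 h, then exposed 48 h at 37 °C to 11 concentrations (1:3) from 57.5 uM to 0.977 nM. Viability by ATPlite luminescence after 15 min; IC50 derived, with HEK 293T used for selectivity index.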
% is scaled to controls: 0 for no effect and ±100 for the full control effect; potency is read from the fitted curve at half-maximal effect.

SMILES	Potency	activity change, negative = viability loss
OC[C@H]1O[C@@H](n2cnc3c(=S)nc[nH]c32)[C@H](O)[C@@H]1O	12.2 µM (active)	
COC(C(=O)N1Cc2[nH]nc(NC(=O)c3ccc(N4CCN(C)CC4)cc3)c2C1)c1ccccc1 (configuration not stated)	inactive	
Cc1cc(Nc2nc(N[C@@H](C)c3ccc(F)cc3)c(C#N)cc2F)n[nH]1	2.73 µM (active)	
CC[C@@]1(O)C(=O)OCc2c1cc1n(c2=O)Cc2cc3c(CN(C)C)c(O)ccc3nc2-1	7.69 µM (active)	
C#C[C@]1(O)CC[C@H]2[C@@H]3CCC4=CC(=O)CC[C@@H]4[C@H]3CC[C@@]21CC	inactive	
Cc1c2oc3c(C)ccc(C(=O)N[C@@H]4C(=O)N[C@H](C(C)C)C(=O)N5CCC[C@H]5C(=O)N(C)CC(=O)N(C)[C@@H](C(C)C)C(=O)O[C@@H]4C)c3nc-2c(C(=O)N[C@@H]2C(=O)N[C@H](C(C)C)C(=O)N3CCC[C@H]3C(=O)N(C)CC(=O)N(C)[C@@H](C(C)C)C(=O)O[C@@H]2C)c(N)c1=O (I: T[dV]P[Sar][NMeV] / II: T[dV]P[Sar][NMeV]; ester I:1-I:C, II:1-II:C; linker I:N-II:N via Actinocin(9to1))	1.72 µM (active)	
CC1=C(/C=C/C(C)=C/C=C/C(C)=C/C(=O)Nc2ccc(O)cc2)C(C)(C)CCC1	21.7 µM (active)	
COc1cc2c(NC3CCN(C(C)C)CC3)nc(C3CCCCC3)nc2cc1OCCCN1CCCC1	10.9 µM (active)	
Cc1cnc(Nc2cccc(CN3CCOCC3)c2)nc1Nc1cccc(S(=O)(=O)NC(C)(C)C)c1	21.7 µM (active)	
COc1ccc(-c2ccc3c(N4CCOCC4C)nc(N4CCOCC4C)nc3n2)cc1CO (configuration not stated)	inactive	
Cc1cc(Nc2cc(N3CCN(C)CC3)nc(Sc3ccc(NC(=O)C4CC4)cc3)n2)n[nH]1	inactive	
O=c1cc(CN2CCOCC2)occ1OCCCCCSc1ccnc2cc(C(F)(F)F)ccc12	7.69 µM (active)	
C1CCC(C(CC2CCCCN2)C2CCCCC2)CC1 (configuration not stated)	24.3 µM (active)	
NC(=O)c1cccc2cn(-c3ccc([C@@H]4CCCNC4)cc3)nc12	inactive	
COc1cc(Nc2c(C#N)cnc3cc(OCCCN4CCN(C)CC4)c(OC)cc23)c(Cl)cc1Cl	24.3 µM (active)	
Cc1nc(N)sc1-c1ccnc(Nc2ccc(N3CCOCC3)cc2)n1	3.85 µM (active)	

SMILES	Potency	activity change, negative = viability loss
CCCCc1oc2ccccc2c1C(=O)c1cc(I)c(OCCN(CC)CC)c(I)c1	79.4 µM (active)	
CCS(=O)(=O)N1CCN(c2ccc(Nc3ncc(C(N)=O)c(NC4CC4)n3)cc2)CC1	12.2 µM (active)	
CN[C@@H](C)C(=O)N[C@H]1CN(C(=O)CC(C)C)CC[C@H]2CC[C@@H](C(=O)NC(c3ccccc3)c3ccccc3)N2C1=O	inactive	
CCN(CC)CCCC(C)Nc1c2ccc(Cl)cc2nc2ccc(OC)cc12 (configuration not stated)	inactive	
CC(C)(C(=O)NCC(F)(F)C(F)(F)F)C(=O)NC1C(=O)Nc2ccccc2-c2ccccc21 (configuration not stated)	inactive	
CC(C)Oc1ccc2c(=O)c(-c3ccccc3)coc2c1	21.7 µM (active)	
CCCc1nn(C)c2c(=O)[nH]c(-c3cc(S(=O)(=O)N4CCN(C)CC4)ccc3OCC)nc12	inactive	
CC(=O)OC12COC1CC(O)C1(C)C(=O)C(O)C3=C(C)C(OC(=O)C(O)C(NC(=O)OC(C)(C)C)c4ccccc4)CC(O)(C(OC(=O)c4ccccc4)C21)C3(C)C (configuration not stated)	0.0432 µM (active)	
CCN(CC)CCOc1ccc(/C(=C(\Cl)c2ccccc2)c2ccccc2)cc1	89.1 µM (active)	
COc1ccc(-c2nc3ccc(C4=NNC(=O)CC4C)cc3[nH]2)cc1 (configuration not stated)	21.7 µM (active)	
CC[C@H](Nc1ncnc2nc[nH]c12)c1nc2cccc(F)c2c(=O)n1-c1ccccc1		-10.1% [at 10.7 µM]
C[C@]12CCC(=O)C=C1CC[C@@H]1[C@@H]2[C@@H](O)C[C@@]2(C)[C@H]1CC[C@]2(O)C(=O)CO	inactive	
O=C(CCCCCCC(=O)Nc1ccccc1)NO	3.85 µM (active)	
Cn1cnc2c(F)c(Nc3ccc(Br)cc3Cl)c(C(=O)NOCCO)cc21	inactive	
COc1ccc(CCC(=O)c2c(O)cc(O[C@@H]3O[C@H](CO)[C@@H](O)[C@H](O)[C@H]3O[C@@H]3O[C@@H](C)[C@H](O)[C@@H](O)[C@H]3O)cc2O)cc1O	inactive	
COc1cc2nccc(Oc3ccc(NC(=O)C4(C(=O)Nc5ccc(F)cc5)CC4)cc3)c2cc1OC	27.3 µM (active)	
